In the library only some 2.6% were active in any assay of this set; here they are far more common.
AmpC det inh: AmpC beta-lactamase inhibition, detergent assay; purified AmpC, nitrocefin hydrolysis with detergent; 71,000 compounds, 0.09% hits; Potency, µM (titrated, usually from 28.7 µM), without a hit: top-dose activity change, negative = inhibition; AID 584; active = well fitted curve in the direction sought with a large enough effect; inconclusive = small, poorly fitted or top-dose-only effect; note: % is set by controls: 0 for no effect and ±100 for the full control effect
Target sequence (P00811 whole entry, looked up): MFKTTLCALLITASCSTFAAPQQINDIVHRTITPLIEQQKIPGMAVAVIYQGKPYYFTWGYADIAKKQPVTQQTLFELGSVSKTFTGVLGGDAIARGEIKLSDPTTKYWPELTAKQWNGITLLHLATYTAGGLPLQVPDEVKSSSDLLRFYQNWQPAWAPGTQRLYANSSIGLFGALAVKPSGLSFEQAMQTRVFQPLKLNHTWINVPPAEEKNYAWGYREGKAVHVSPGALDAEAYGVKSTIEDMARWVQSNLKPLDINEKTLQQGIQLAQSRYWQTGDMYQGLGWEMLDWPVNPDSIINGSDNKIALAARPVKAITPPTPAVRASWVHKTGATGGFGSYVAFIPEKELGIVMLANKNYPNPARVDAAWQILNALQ
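E. coli AmpC (5.3 nM) in 20 mM phosphate pH 7.0 with 0.01% Triton X-100, preincubated 15 min RT with compound; nitrocefin (2 uL of 800 uM stock) hydrolysis followed by 480 nm absorbance every 20 s over 4 min.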
Anthrax LT inh: blocks cellular internalization of anthrax lethal toxin. Cells, anthrax lethal toxin internalization, FRET ratio (460/530). Potency, µM (top dose mostly 40 µM), for inactives: at the highest dose activity change, negative = inhibition, usual class: inhibitors. 70,000 compounds, 0.67% hits; note: % is set by controls: 0 for no effect and ±100 for the full control effect; nearly all actives have a fitted effect of over 50% in size
SmPrx2 inh: inhibitors of Schistosoma mansoni peroxiredoxin 2. S. mansoni Prx2 activity coupled to TGR/GSH (TGR is thioredoxin glutathione reductase), NADPH fluorescence loss, qHTS. Potency, µM. 65,000 compounds, 0.07% hits. AID 448
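Prx2 activity was followed as the loss of NADPH fluorescence (ex 365/em 450 nm), read every 30 sec for 8 min after H2O2 start. The enzyme mix (50 nM Prx2, 25 nM TGR, GSH, NADPH; pH 7.4 phosphate buffer) was incubated with compound for 15 min at room temperature first.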
AmpC nodet inh: inhibitors of E. coli AmpC beta-lactamase without detergent | P00811 | AmpC nitrocefin hydrolysis, absorbance 480 nm, no detergent | Potency, µM (series often up to 28.7 µM), inactives show at the top dose activity change, negative = inhibition | 71,000 compounds, 1.8% hits | AID 585; note: % of control where 0% means no effect
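AmpC, 20 mM phosphate pH 7.0; 15 min cpd preinc, RT; start with nitrocefin (800 uM stock); A480 kinetic read, 20 s intervals, 4 min. No-enzyme wells = negative control.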
* = called active by the depositor; ? = inconclusive; nt = no result shown; ! = not active in a repeat; [ ] = remark or other dose. Unless noted, calls come from the whole dose curve. Potency is the fitted concentration of half-maximal effect.

SMILES	AmpC det inh	Anthrax LT inh	SmPrx2 inh	AmpC nodet inh
CCN(CC)CCNC(=O)c1ccc(CS(=O)(=O)c2ccc(Br)cc2)o1	8.9%	-25.6%	>57	3.16µM*[single pt active]
O=C(O)/C=C\c1ccc[c]([Sb](=[O])([OH])[OH])c1	-7.6%[5.75 µM]	-19.2%[8 µM]	>57	-2.9%[5.75 µM]
O=C(Nc1ccc(N2C(=O)C3C4C=CC(C4)C3C2=O)cc1)Nc1nncs1 (configuration not stated)	4.8%	-20.0%	>57	3.98µM*[single pt active]
COCCNc1ncnc2ccc(-c3ccccc3C(F)(F)F)cc12	9.0%	-11.6%	nt	67.6%
Cc1ccc(S(=O)(=O)C2(C(=O)Nc3cccc(F)c3)CC2)cc1	11.3%	-13.6%	>57	3.98µM*[single pt active]
CC(=O)c1ccc(OC2C(O)COC2/C=C/c2ccc(Cl)cc2)cc1 (configuration not stated)	nt	-5.4%[8 µM]	nt	nt
Cn1c(C(C#N)C(=O)c2sc3ccccc3c2Cl)nc2ccccc21 (configuration not stated)	-1.5%	?	>57	12.6µM*
CCn1c2ccccc2c2cc(CN3CCN(C(=O)c4ccco4)CC3)ccc21	-5.6%	?	nt	148.4%
COc1cccc(C2CC(c3c(Cl)cccc3Cl)n3nc(N)nc3N2)c1 (configuration not stated)	13.0%	3.5%	>57	3.98µM*[single pt active]
Nc1ncnc2c1nc(Sc1ccc(Cl)cc1)n2[C@@H]1O[C@H]2COP(=O)(O)O[C@@H]2[C@H]1O	-2.9%	2.4%	>57	5.0%
Oc1ccc(-c2nc(-c3ccc(O)c(O)c3)cs2)cc1	1.0%	12.6µM*	nt	-23.5%
CS(=O)(=O)c1nc(-c2ccco2)cc(C(F)(F)F)n1	12.9%	10µM*	>57	-6.4%
COc1ccc(NC(=O)Nc2nnc(N3CCCCC3C)s2)cc1OC (configuration not stated)	18.5%	4.5%	nt	3.98µM*[single pt active]
CCn1c(=O)c2cc(C(=O)NCCN3CCOCC3)sc2c2ccccc21	12.2%	-9.4%	>57	3.98µM*[single pt active]
OCCN1CCN(CCCN2c3ccccc3Sc3ccc(Cl)cc32)CC1	-0.1%[12.8 µM]	25.1µM*!	>57	123.5%[12.8 µM]
CCCCN(C(=O)c1ccc(Cl)cc1)C1CC2CCC(C1)N2C (configuration not stated)	12.1%	?	>57	3.98µM*[single pt active]
C[C@H]1CC[C@H]2C(=O)N3[C@H](c4ccc(Br)cc4)[C@@H](C)CC[C@H]3C(=O)N2[C@@H]1c1ccc(Br)cc1	nt	-14.3%[8 µM]	nt	nt
CC(C)/C(=N/[N+](C)(C)C)c1ccccc1	-2.5%[5.75 µM]	4.9%[8 µM]	>57	-10.7%[5.75 µM]
Cc1ccc(NC(=[OH+])c2cc3ccccc3cc2O)c(C)c1.Cc1ccc(NC(=[OH+])c2cc3ccccc3cc2O)c(C)c1.[Ni]	-3.6%[5.75 µM]	?	>57	?
COc1ccc(CNC(=O)CS(=O)Cc2nc(-c3ccc(C)cc3)oc2C)cc1 (configuration not stated)	11.0%	-24.7%	>57	114.3%
Nc1nc(N2CCCCC2)nc2ccccc12	-6.9%	20µM*	>57	17.9%
O=C(NCCN1CCN(C(=O)Nc2ccccc2)CC1)Nc1ccccc1	12.1%	-15.0%	>57	3.98µM*[single pt active]
COc1cccc(C2CC(c3c(F)cccc3Cl)n3nc(N)nc3N2)c1 (configuration not stated)	-2.0%	-18.3%	>57	35.2%
CC(C)CCn1c(SCC#N)nc2c(sc3ccccc32)c1=O	4.0%	8.6%	>57	-3.2%
COC(=O)[C@@H]1[C@@H]2C[C@H]3c4[nH]c5ccccc5c4CCN3C[C@@H]2CC[C@@H]1OS(=O)(=O)O	-5.2%[5.75 µM]	-8.3%[8 µM]	>57	-1.9%[5.75 µM]
SMILES	AmpC det inh	Anthrax LT inh	SmPrx2 inh	AmpC nodet inh
COc1ccc(NS(=O)(=O)c2ccc3oc(Nc4ccc5c(c4)OCCO5)nc3c2)cc1	12.8%	12.6µM*	>57	3.16µM*
CC(C)=CCC/C(C)=C/CO/N=C1/[C@H]2O[C@@H]2[C@@H](O)[C@H]2[C@H]1CCn1c(=O)n(-c3ccccc3)c(=O)n12	nt	-13.8%[8 µM]	nt	nt
O=C(NCCCN1CCCC1)c1ccc(CS(=O)(=O)c2ccc(Br)cc2)o1	12.6%	-12.6%	>57	3.98µM*[single pt active]
CC(C)CC(=O)Nc1c2c(nn1-c1ccc(F)cc1)CSC2	13.3%	1.5%	>57	3.98µM*[single pt active]
CC/C(C)=N/O	9.7%	?	nt	-3.3%
C=CC1=C(C(=O)O)N2C(=O)[C@@H](NC(=O)/C(=N\OCC(=O)O)c3csc(N)n3)[C@@H]2SC1	0.2µM*	3.0%[3.58 µM]	>57	0.316µM*
O=C(Nc1ccccc1)N1CCN(Cc2ccc3c(c2)OCO3)CC1	12.6%	6.8%	>57	3.98µM*[single pt active]
CC#C[C@@]1(O)CC[C@@H]2[C@@H]3CCC4=CC(=O)CCC4=C3[C@@H](c3ccc(N(C)C)cc3)C[C@]21C	0.2%	?	>57	104.9%

Bioassay records from PubChem.
